Experiment in all cases: DAPPL (digital affinity profiling via proximity ligation, sequencing); 10 mM Tris-HCl pH 7.5, 50 mM NaCl, 1 mM DTT, 4% glycerol, room temperature, 30 min; GST-TFs on glutathione beads, 16-mer random dsDNA library, 0.1% formaldehyde crosslink after washing; high values mean tight binding
In one test the target is T1, FLI1 (Homo sapiens, UniProt Q01543 1-452).
T1 sequence: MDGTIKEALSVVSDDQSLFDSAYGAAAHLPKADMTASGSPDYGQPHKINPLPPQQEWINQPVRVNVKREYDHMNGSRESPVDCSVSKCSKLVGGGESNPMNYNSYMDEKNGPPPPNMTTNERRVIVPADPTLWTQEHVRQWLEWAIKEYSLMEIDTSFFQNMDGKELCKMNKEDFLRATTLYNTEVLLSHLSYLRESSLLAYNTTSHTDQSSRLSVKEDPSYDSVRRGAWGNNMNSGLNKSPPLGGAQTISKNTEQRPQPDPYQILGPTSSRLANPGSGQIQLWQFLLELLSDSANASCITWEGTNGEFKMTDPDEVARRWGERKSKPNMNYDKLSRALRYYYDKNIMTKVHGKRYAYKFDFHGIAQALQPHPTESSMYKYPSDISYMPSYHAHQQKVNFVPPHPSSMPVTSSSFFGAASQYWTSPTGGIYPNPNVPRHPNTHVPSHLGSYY
The note with it: protein: recombinant; tags: N-terminal GST; dsDNA, one strand shown. Put shortly: (§1)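 Each value of binding signal is a hexamer's read frequency for a factor divided by the same hexamer's frequency in the tag-only sample. Barcoded, bead-captured GST fusions of human transcription factors made in yeast were pooled with that sample and incubated with 200 nmole of a random double-stranded 16-mer DNA library in Tris/NaCl/DTT/glycerol buffer at room temperature for 30 min. Washing, 0.1% formaldehyde crosslinking, proximity ligation, PCR and Illumina NextSeq500 sequencing followed.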

The target in another test is T2, ELK1 (Homo sapiens, UniProt P19419 1-428).
T2 sequence: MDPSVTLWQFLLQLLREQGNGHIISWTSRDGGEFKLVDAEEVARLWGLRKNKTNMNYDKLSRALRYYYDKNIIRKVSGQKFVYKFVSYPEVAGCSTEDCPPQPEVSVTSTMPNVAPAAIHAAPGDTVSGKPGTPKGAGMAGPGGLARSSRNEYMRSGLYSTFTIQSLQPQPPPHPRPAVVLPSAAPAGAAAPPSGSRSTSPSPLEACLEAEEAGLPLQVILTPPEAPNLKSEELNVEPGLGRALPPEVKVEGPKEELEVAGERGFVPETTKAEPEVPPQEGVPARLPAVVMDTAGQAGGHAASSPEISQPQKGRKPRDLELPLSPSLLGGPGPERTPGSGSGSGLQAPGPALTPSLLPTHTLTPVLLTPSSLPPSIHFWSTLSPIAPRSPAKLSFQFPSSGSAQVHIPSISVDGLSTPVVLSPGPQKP
The following applies: protein: recombinant; tags: N-terminal GST; dsDNA, one strand shown. Put shortly:
as §1

The target of a further test is T3, GABPA (Homo sapiens, UniProt Q06546 1-454).
T3 sequence: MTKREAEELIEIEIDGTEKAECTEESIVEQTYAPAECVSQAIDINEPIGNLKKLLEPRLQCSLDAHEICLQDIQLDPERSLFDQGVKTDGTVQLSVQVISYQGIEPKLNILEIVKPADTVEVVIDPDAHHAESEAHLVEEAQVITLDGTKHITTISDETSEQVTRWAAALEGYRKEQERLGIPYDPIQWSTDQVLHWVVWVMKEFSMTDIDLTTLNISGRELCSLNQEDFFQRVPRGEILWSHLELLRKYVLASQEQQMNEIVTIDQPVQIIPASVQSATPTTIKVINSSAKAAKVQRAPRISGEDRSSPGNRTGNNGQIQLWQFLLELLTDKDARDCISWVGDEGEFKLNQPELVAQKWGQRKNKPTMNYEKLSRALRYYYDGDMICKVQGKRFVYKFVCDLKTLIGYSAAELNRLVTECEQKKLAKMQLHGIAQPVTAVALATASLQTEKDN
The following applies: protein: recombinant; tags: N-terminal GST; dsDNA, one strand shown. The gist of the method:
as §1

The target of a further test is T4, ERG (Homo sapiens, UniProt P11308 1-479).
T4 sequence: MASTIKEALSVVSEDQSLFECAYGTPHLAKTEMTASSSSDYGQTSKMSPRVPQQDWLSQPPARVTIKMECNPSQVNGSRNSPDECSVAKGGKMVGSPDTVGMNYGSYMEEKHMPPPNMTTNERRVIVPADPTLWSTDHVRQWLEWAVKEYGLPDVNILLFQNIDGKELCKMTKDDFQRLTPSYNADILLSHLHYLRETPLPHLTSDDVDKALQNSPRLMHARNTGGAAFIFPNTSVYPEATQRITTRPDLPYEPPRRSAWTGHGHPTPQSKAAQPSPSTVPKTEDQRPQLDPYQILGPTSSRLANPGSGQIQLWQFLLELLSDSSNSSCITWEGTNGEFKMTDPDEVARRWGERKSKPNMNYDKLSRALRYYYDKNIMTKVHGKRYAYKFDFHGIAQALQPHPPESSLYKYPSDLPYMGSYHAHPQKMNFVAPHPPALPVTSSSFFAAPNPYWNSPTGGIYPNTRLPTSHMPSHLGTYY
The note with it: protein: recombinant; tags: N-terminal GST; dsDNA, one strand shown. Put shortly:
as §1

The next test addresses ELF1 (Homo sapiens, UniProt P32519 1-619). The following applies: protein: recombinant; tags: N-terminal GST; dsDNA, one strand shown. The gist of the method: as §1
For a further test, the target named is T5, EHF (Homo sapiens, UniProt Q9NZC4 1-300).
T5 sequence: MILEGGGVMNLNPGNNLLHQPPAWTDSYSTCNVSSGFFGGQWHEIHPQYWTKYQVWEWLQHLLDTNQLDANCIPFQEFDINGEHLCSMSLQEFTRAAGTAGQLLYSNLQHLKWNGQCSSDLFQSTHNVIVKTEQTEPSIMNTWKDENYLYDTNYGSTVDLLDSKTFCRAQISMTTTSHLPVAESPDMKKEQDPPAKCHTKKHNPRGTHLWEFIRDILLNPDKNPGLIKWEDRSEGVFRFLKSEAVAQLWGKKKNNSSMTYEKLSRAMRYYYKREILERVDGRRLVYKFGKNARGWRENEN
The following applies: protein: recombinant; tags: N-terminal GST; dsDNA, one strand shown. The gist of the method: as §1

For a further test, the target named is SPI1 (Homo sapiens, UniProt P17947 1-270). The following applies: protein: recombinant; tags: N-terminal GST; dsDNA, one strand shown. The gist of the method:
as §1

For a further test, the target named is SPIB (Homo sapiens, UniProt Q01892 1-262). The following applies: protein: recombinant; tags: N-terminal GST; dsDNA, one strand shown. The gist of the method: as §1
The next test concerns the target T6, ELK3 (Homo sapiens, UniProt P41970 1-407).
T6 sequence: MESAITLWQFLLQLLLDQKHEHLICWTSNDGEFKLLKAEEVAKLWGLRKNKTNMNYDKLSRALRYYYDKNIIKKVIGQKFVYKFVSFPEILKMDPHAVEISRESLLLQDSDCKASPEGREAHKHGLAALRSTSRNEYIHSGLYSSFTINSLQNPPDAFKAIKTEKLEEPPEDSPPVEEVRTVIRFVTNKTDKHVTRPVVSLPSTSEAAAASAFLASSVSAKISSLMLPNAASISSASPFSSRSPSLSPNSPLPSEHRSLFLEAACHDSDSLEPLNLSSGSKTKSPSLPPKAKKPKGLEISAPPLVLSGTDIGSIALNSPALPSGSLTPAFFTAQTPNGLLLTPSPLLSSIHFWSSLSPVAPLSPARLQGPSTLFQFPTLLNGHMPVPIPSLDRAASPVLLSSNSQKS
The following applies: protein: recombinant; tags: N-terminal GST; dsDNA, one strand shown. The gist of the method: as §1

The target of another test is T7, FEV (Homo sapiens, UniProt Q99581 1-238).
T7 sequence: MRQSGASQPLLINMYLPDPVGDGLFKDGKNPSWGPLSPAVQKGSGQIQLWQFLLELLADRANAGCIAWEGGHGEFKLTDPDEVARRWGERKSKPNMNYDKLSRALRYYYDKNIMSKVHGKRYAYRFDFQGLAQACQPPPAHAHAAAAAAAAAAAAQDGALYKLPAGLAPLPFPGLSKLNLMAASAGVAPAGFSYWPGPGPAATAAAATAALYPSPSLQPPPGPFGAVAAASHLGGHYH
The note with it: protein: recombinant; tags: N-terminal GST; dsDNA, one strand shown. Put shortly: as §1

For the next test, the target named is ETV5 (Homo sapiens, UniProt P41161 1-510). The following applies: protein: recombinant; tags: N-terminal GST; dsDNA, one strand shown. Put shortly: as §1
In the next test the target is HSF1 (Homo sapiens, UniProt Q00613 1-529). The note with it: protein: recombinant; tags: N-terminal GST; chain copies: 3; dsDNA, one strand shown. Put shortly: as §1
A further test addresses T8, SPIC (Homo sapiens, UniProt Q8N5J4 1-248).
T8 sequence: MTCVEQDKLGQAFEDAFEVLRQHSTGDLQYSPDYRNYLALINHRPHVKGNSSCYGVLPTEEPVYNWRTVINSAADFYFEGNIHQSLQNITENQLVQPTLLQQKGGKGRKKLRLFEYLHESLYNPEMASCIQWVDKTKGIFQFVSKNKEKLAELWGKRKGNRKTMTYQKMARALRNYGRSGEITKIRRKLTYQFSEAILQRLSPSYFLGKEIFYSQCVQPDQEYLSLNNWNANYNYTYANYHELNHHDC
The following applies: protein: recombinant; tags: N-terminal GST; dsDNA, one strand shown. The gist of the method: as §1

The next test concerns the target ELF4 (Homo sapiens, UniProt Q99607 1-663). The note with it: protein: recombinant; tags: N-terminal GST; dsDNA, one strand shown. Put shortly: as §1
For another test, the target named is T9, ELK4 (Homo sapiens, UniProt P28324-2 1-405).
T9 sequence: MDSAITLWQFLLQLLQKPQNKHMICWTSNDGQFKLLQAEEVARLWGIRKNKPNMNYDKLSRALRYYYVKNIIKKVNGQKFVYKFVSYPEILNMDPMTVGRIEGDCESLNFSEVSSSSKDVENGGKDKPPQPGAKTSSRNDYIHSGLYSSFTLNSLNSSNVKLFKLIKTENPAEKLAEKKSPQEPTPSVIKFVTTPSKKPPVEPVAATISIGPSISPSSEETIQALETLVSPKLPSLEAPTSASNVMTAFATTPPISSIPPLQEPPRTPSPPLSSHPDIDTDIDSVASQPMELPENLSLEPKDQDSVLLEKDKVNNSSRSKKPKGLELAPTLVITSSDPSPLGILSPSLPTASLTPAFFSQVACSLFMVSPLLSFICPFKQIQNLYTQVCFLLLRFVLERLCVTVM
The note with it: protein: recombinant; tags: N-terminal GST; dsDNA, one strand shown. The gist of the method: as §1

The target of another test is T10, ETV2 (Homo sapiens, UniProt O00321 1-342).
T10 sequence: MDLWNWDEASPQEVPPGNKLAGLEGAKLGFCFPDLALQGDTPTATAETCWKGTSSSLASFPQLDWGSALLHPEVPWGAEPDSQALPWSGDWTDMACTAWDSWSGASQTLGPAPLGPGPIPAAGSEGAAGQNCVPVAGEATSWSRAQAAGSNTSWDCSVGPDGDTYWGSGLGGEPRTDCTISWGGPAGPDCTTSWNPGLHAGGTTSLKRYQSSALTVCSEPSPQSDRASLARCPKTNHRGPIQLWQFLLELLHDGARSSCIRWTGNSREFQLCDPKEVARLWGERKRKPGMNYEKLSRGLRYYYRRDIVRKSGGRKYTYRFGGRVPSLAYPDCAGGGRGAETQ
The note with it: protein: recombinant; tags: N-terminal GST; dsDNA, one strand shown. The gist of the method:
as §1

Another test deals with T11, ELF3 (Homo sapiens, UniProt P78545 1-371).
T11 sequence: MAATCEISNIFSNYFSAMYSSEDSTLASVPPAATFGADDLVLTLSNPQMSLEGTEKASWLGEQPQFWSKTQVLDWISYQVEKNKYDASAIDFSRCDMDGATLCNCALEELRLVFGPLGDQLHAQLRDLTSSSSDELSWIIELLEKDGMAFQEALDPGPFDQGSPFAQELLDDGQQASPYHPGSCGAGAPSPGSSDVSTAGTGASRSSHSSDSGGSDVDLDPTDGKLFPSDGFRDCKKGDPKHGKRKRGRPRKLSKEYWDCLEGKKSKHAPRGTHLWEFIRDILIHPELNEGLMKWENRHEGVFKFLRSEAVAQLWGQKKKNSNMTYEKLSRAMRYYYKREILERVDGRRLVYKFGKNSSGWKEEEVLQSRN
The note with it: protein: recombinant; tags: N-terminal GST; dsDNA, one strand shown. The gist of the method:
as §1

The next test concerns the target CRX (Homo sapiens, UniProt O43186 1-299). The note with it: protein: recombinant; tags: N-terminal GST; dsDNA, one strand shown. Put shortly:
as §1

The next test deals with ETV1 (Homo sapiens, UniProt P50549 1-477). The note with it: protein: recombinant; tags: N-terminal GST; dsDNA, one strand shown. The gist of the method: as §1
Chain of ETV1 (P50549 whole entry): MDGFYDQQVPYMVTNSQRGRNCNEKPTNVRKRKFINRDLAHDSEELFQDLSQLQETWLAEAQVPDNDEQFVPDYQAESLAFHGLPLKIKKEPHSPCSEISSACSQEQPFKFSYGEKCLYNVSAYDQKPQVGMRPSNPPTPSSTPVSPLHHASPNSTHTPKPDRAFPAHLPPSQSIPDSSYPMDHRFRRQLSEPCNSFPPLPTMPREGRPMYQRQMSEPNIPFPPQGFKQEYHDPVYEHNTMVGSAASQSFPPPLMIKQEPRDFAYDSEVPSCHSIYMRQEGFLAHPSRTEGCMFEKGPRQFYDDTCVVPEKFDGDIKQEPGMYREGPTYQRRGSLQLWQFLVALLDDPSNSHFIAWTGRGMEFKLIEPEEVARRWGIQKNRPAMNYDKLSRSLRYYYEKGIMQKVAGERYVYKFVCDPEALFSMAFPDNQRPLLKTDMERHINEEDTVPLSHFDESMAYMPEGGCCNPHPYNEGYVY

Chain of ETV5 (P41161 whole entry): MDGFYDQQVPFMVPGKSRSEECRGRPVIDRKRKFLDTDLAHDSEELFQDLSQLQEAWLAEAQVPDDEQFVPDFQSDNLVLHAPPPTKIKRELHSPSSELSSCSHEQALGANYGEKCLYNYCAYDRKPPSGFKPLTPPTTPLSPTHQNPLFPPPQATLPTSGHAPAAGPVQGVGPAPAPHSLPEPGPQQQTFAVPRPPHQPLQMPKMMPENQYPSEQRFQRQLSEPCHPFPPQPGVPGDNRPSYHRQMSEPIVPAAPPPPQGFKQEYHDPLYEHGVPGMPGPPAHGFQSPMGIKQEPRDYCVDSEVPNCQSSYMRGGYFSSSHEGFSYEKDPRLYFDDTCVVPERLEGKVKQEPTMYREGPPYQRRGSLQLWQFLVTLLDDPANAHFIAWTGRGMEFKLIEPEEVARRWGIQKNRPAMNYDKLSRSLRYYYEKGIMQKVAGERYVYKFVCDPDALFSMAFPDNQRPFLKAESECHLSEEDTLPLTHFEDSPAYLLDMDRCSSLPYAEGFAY
Chain of SPIB (Q01892 whole entry): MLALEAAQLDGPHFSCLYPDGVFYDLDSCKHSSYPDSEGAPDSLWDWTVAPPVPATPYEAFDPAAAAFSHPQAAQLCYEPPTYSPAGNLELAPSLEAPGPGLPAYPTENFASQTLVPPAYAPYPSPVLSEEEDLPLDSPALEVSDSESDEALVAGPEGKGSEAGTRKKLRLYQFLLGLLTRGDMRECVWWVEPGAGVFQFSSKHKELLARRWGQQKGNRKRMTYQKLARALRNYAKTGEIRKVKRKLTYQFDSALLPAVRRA
Chain of HSF1 (Q00613 whole entry): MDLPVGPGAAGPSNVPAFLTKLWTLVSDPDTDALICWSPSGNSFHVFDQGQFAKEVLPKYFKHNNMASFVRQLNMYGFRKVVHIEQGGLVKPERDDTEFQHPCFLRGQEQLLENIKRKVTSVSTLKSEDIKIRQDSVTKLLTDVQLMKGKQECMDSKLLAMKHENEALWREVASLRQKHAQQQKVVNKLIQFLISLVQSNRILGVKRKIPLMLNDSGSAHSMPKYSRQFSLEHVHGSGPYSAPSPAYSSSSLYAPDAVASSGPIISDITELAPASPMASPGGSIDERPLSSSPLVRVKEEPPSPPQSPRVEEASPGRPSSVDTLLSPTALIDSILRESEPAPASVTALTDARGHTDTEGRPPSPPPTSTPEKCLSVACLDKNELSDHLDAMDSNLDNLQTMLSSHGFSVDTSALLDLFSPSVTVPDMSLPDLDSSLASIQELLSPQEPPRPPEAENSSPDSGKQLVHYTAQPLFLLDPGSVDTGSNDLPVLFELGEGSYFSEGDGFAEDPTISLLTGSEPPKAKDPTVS
Chain of ELF1 (P32519 whole entry): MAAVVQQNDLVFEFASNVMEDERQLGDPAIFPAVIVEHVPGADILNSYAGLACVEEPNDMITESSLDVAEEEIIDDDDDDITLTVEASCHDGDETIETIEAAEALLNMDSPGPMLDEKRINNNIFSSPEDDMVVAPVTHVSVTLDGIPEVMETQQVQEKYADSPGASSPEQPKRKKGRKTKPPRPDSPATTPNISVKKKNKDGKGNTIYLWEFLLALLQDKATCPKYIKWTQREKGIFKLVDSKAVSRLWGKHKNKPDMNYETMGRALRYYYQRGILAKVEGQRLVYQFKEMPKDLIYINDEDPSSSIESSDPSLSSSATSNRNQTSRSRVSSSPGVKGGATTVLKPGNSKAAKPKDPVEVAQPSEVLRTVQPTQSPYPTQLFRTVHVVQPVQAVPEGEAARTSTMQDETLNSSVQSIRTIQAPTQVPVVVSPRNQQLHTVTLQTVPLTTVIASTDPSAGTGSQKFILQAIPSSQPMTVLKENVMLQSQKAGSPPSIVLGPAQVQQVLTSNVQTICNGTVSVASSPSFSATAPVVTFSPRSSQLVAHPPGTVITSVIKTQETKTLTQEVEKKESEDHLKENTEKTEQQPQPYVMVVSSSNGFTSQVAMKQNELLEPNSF
Chain of ELF4 (Q99607 whole entry): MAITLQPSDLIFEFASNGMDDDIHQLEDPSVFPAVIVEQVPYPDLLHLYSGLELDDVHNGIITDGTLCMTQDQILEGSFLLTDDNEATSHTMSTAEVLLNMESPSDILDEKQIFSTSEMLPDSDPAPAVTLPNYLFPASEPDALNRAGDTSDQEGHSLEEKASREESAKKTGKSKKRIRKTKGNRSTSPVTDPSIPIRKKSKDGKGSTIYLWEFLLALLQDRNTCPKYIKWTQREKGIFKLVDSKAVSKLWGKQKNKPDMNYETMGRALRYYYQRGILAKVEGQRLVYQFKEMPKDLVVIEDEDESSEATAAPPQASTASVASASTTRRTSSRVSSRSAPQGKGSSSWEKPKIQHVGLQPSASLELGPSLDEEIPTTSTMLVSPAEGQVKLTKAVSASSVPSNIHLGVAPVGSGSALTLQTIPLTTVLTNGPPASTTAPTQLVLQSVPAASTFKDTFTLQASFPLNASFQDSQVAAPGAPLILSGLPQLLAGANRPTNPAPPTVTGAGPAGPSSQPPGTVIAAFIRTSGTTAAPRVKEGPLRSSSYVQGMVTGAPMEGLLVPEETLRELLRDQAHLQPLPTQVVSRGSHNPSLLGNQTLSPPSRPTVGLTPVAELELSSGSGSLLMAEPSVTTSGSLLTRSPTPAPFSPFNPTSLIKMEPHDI
Chain of CRX (O43186 whole entry): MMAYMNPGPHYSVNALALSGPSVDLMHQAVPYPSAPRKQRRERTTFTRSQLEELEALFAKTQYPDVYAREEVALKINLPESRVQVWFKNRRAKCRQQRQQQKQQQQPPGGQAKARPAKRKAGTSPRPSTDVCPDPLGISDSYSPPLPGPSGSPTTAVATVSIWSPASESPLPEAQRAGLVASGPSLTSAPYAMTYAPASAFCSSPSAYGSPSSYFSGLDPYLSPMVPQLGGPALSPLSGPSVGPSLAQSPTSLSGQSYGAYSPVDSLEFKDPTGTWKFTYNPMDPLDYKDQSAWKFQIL

Turning to ACCTGG, the binding signal is 1.25 fold enrichment (6-mer frequency, TF over GST control) with FLI1; 1.28 fold enrichment (6-mer frequency, TF over GST control) in the test with ELK1; 1.25 fold enrichment (6-mer frequency, TF over GST control) with GABPA; 1.25 fold enrichment (6-mer frequency, TF over GST control) with ERG; 1.25 fold enrichment (6-mer frequency, TF over GST control) with ELF1; 1.22 fold enrichment (6-mer frequency, TF over GST control) in the test with EHF. For the same sequence, the binding signal was 1.2 fold enrichment (6-mer frequency, TF over GST control) with SPI1; 1.31 fold enrichment (6-mer frequency, TF over GST control) in the test with SPIB; 1.23 fold enrichment (6-mer frequency, TF over GST control) in the test with ELK3; 1.17 fold enrichment (6-mer frequency, TF over GST control) with FEV; 1.2 fold enrichment (6-mer frequency, TF over GST control) in the test with ETV5; 1.2 fold enrichment (6-mer frequency, TF over GST control) with HSF1. Besides, the binding signal is 1.18 fold enrichment (6-mer frequency, TF over GST control) with SPIC; 1.33 fold enrichment (6-mer frequency, TF over GST control) with ELF4; 1.25 fold enrichment (6-mer frequency, TF over GST control) in the test with ELK4; 1.35 fold enrichment (6-mer frequency, TF over GST control) with ETV2; 1.19 fold enrichment (6-mer frequency, TF over GST control) in the test with ELF3; 1.14 fold enrichment (6-mer frequency, TF over GST control) with CRX. The binding signal with ETV1 was 1.29 fold enrichment (6-mer frequency, TF over GST control).

The values above are taken from PMC7862700, “An all-to-all approach to the identification of sequence-specific readers for epigenetic DNA modifications on cytosine”.
